Bioassay records deposited in PubChem by National Center for Advancing Translational Sciences (NCATS).
FLuc counter: inhibits or activates purified firefly luciferase, miR-21 counter-screen; Potency, µM (series often up to 57.5 µM), usual class: inhibitors; P08659; purified FLuc, Km substrates, luminescence inhibition; 360,000 compounds, 6.9% hits; AID 588342; also: nearly all actives have a fitted effect of over 55% in size
Target sequence (P08659 whole entry, looked up): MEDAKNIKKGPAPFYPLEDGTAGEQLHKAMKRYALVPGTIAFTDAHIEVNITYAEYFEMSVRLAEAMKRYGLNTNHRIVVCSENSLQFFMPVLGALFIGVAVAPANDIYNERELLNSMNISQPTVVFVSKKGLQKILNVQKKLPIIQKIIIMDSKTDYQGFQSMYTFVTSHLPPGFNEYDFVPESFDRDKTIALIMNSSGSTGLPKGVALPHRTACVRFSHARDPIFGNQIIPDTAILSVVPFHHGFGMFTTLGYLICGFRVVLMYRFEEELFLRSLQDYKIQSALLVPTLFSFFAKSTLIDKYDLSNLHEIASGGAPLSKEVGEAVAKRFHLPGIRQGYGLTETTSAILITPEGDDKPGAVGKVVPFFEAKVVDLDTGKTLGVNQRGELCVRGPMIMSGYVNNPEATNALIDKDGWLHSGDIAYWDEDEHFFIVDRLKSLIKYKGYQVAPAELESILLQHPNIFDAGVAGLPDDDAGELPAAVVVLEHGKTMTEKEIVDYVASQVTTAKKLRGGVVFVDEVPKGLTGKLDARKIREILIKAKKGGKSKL
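Biochemical qHTS of compounds, final roughly 60 µM downward over six points, against 10 nM purified firefly luciferase using Km concentrations of substrates (10 uM D-luciferin, 10 uM ATP) in Tris acetate pH 7.5 buffer; luminescence output.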
NPC1 promoter act: activates the NPC1 promoter | Huh7 NPC1 promoter luciferase reporter, 24 h | 320,000 compounds, 2.4% hits | AID 485313 | Potency, µM (series often up to 9.22 µM), most hits filed as activators; also: nearly all actives have a fitted effect of over 60% in size
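Luciferase expression driven by the NPC1 promoter was measured in stably transfected Huh7 cells after a 24 h compound incubation, using a luciferase reagent and a luminescence read.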
Rab9 promoter act: Rab9 promoter activation; Huh7 Rab9 promoter-luciferase reporter, luminescence, 24 h; Potency, µM (titrated, usually from 9.22 µM), hits mostly activators; 320,000 compounds, 2.8% hits; AID 485297; also: nearly all actives have a fitted effect of over 60% in size
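Cells were plated at 1500 per well in reduced-serum medium with 10% FBS and left 2 h. Compound in DMSO was then added for 24 h at 37 °C. Reporter signal was read by luminescence after 10 min with luciferase detection reagent.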
SMN2 splice up: SMN2 splice variant enhancement; HEK293 SMN2-luciferase splicing reporter, luminescence, 30-36 h; Potency, µM (doses to about 46.1 µM), most hits filed as activators; 210,000 compounds, 2.8% hits; also: nearly all actives have a fitted effect of over 55% in size
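HEK293 cells carry an SMN2 minigene-luciferase reporter in which exon 7 inclusion puts luciferase in frame. Cells were seeded at 2000 cells/well, attached for 10-12 hours, then exposed to compounds for 30-36 hours at 37C before ONE-Glo luminescence.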
ELG1 genotoxic: genotoxicity induction in ELG1-luciferase HEK293T cells; Potency, µM (highest dose often 46 µM), actives largely listed as activators; 330,000 compounds, 1.3% hits; HEK293T ELG1-luciferase reporter, luminescence, 16 h; also: nearly all actives have a fitted effect of over 60% in size
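Step 1: seed 2,000 HEK293T ELG1-luciferase cells per well. Step 2: add compound or DMSO, incubate 16 hr at 37 °C. Step 3: ONE-Glo, 30 min at room temperature, read luminescence.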
Numbers stand for hits; i = inactive; ? = inconclusive; nt = not tested or not shown; [ ] = another dose, or the depositor's remark. Only some compounds are listed: those with a hit (about 7.4% of all), similar ones and a draw of the others. Calls follow the shape of the dose curve; as a rule, active = well fitted curve in the direction sought with a large enough effect; inconclusive = small, poorly fitted or top-dose-only effect, or another doubt; inactive = no such curve, though single readings can be large; an effect the other way counts as inactive or inconclusive.

SMILES	FLuc counter	NPC1 promoter act	Rab9 promoter act	SMN2 splice up	ELG1 genotoxic
Cc1cccc(OCc2nnc(-c3ccc(F)cc3)o2)c1	17µM	i	i	nt	i
Cc1nnc(NC(=O)c2ccc(N3CCCC3=O)cc2)s1	24µM	?	2.2µM	nt	?
COc1ccccc1CN1CC2(CCN(C(=O)c3ccncc3)CC2)C1	nt	nt	nt	i	nt
CCOc1ccc2oc(C(=O)Nc3ccc(N4CCOCC4)cc3)c(C)c2c1	13µM	nt	nt	i	nt
O=c1c2cc(-c3ccccc3)sc2nc2n1CCC2	3µM	0.5µM	0.63µM	3.2µM	1.2µM
N#C/C(=C/c1cccs1)c1ccccn1	12µM	2.8µM	4.5µM	nt	?
COc1ccc(-n2nc(C(=O)NCC(=O)N3CCN(c4ccccc4F)CC3)c3ccccc3c2=O)cc1OC	0.95µM	?	i	nt	i
CC1Cc2ccccc2N1C(=O)CSc1nncn1C (configuration not stated)	i	i	i	i	i
Cc1ccc(N2CC(NC(=O)CCCc3ccccc3)CC2=O)cc1 (configuration not stated)	i	nt	nt	nt	nt
O=C(O)COc1cccc(NC(=O)c2ccccc2)c1	?	i	i	i	i
N/C(=N\OC(=O)Cc1ccc(Cl)cc1)c1ccncc1	i	i	i	i	i
Cc1cc(C)c2sc(NC(=O)C3=COCCO3)nc2c1	2.13µM	0.562µM	0.447µM	nt	?
COc1cc(OC)cc(C(=O)NC2=NCCS2)c1	10.7µM	i	i	i	?
CC1CCCN(c2ccc(C(=O)NCC3CCCO3)cn2)C1 (configuration not stated)	?	?	?	13µM	i
Cc1cccc(NC(=O)CN2CCC(C(=O)c3ccc4c(c3)OCCO4)CC2)c1	i	i	i	nt	i
Cc1nc(C(=O)NNC(=O)c2cccc(Cl)c2)c(C(F)(F)F)o1	i	i	i	nt	i
O=C(Nc1ccc(O)cc1)/C(=C\C=C\c1ccccc1)NC(=O)c1ccccc1	9.5µM	i	i	nt	i
O=c1/c(=C\c2cccn2-c2ccccc2)sc2nc3ccccc3n12	?	?	2.51µM	nt	4.61µM
O=S(=O)(c1ccccc1)c1nnn2c1nc(N1CCN(c3ccccc3)CC1)c1cc(Cl)ccc12	i	nt	nt	i	nt
CCOC(=O)N1CCN(C(=O)CSc2ccc(-c3ccc(OC)cc3)nn2)CC1	11µM	i	i	i	i
COc1ccccc1NC(=O)c1ccc(-c2ccc(Br)cc2)o1	8.49µM	i	i	i	i
COc1ccc2occ(C(C)=O)c2c1	i	i	i[1.84 µM]	i	i
Cc1ccc(SCCN2CCC(C(C)(C)C)CCC2=O)cc1 (configuration not stated)	?	i	i	nt	i
O=C(O)c1ccccc1C(=O)Nc1ccc(Oc2ccc3ccccc3c2)cc1	27µM	i	i	nt	i
O=C(NCCc1nc2ccccc2n1Cc1ccccc1F)c1ccc(F)cc1	i	nt	nt	i	nt
SMILES	FLuc counter	NPC1 promoter act	Rab9 promoter act	SMN2 splice up	ELG1 genotoxic
COc1cccc2[nH]c(-c3ccccn3)nc12	nt	nt	nt	4µM	nt
CCC(C)NC(=O)c1cnn(-c2cccc(F)c2)c1-n1cccc1 (configuration not stated)	i	nt	nt	nt	nt
COc1ccccc1CNC(=O)CCC1N=C2c3ccccc3N=C(SCc3cccc(Cl)c3)N2C1=O (configuration not stated)	nt	nt	nt	i	nt
Cc1ccc(Cl)cc1N1CCN(C(=O)c2ccc3c(c2)N(Cc2ccccc2F)C(=O)c2ccccc2S3=O)CC1 (configuration not stated)	i	nt	nt	i	nt
COc1ccc(/C=C2/C(=O)N(c3c(F)c(F)c(F)c(F)c3F)N=C2C)cc1	?	i	i	nt	i
Cn1ncc2cc(NC(=S)NC(=O)c3ccccc3)ccc21	12µM	2µM	2µM	i	i
O=C(N/N=C/c1c(O)ccc2ccccc12)c1cccc(C(F)(F)F)c1	i	i	i	i	i
CC(C)(C)OC(=O)N1CCC(c2c(C(=O)NCCN3CCOCC3)cnn2-c2ccccc2)CC1	i	nt	nt	nt	nt
c1ccc(SCCc2ccncc2)cc1	i	i	i	i[9.22 µM]	i
CCOC(=O)c1c(N)sc2c(OC)c(Br)ccc12	19µM	nt	nt	i	nt
c1ccc(COc2ccc(Nc3ncnc4nc[nH]c34)cc2)cc1	11µM	?	?	i	?
COc1ccc(C(=O)Nc2cccc(NC(=O)c3ccc(OC)c(OC)c3)n2)cc1OC	8.5µM	i	i	nt	i
O=C(Nc1nnc(C2CCCO2)s1)c1cccs1 (configuration not stated)	?	i	i	13µM	?
CCCCN1C=CC(=C2C(=O)c3ccccc3C2=O)C=C1	0.13µM	?	0.032µM	i	?
COc1cc(/C=N/NC(=O)c2cc3c(ccc4ccccc43)o2)cc(OC)c1O	4.78µM	i	i	nt	i
Cc1cc(C(C)(C)C)c(OCCCN2CCOCC2)c(C(C)(C)C)c1	nt	nt	nt	i[9.22 µM]	nt
COc1ccc(NC(=O)C(C)n2nc(-c3cc(C)ccc3C)c3c(c2=O)CCCC3)cc1 (configuration not stated)	i	nt	nt	i	nt
O=C(CSc1ccc2nnc(CCNS(=O)(=O)c3ccccc3)n2n1)Nc1ccccc1C(F)(F)F	i	nt	nt	nt	nt
CCC(Sc1nc(-c2ccccc2F)nc2c1Cc1c(CO)cnc(C)c1O2)C(=O)Nc1cc(C)ccc1C (configuration not stated)	i	nt	nt	nt	nt
CC(C)(C)c1ccc(OCC(=O)NNC(=S)NC(=O)c2ccco2)c(Br)c1	9.53µM	i	i	nt	i
CCCCNc1ncnc2c1nnn2C	i	nt	nt	nt	nt
O=C(Nc1ccc(N2CCOCC2)nc1)c1cccs1	?	?	2.5µM	11µM	i
CCOC(=O)Cc1csc(NC(=O)CSc2ncnc3c2cnn3-c2ccc(OC)cc2)n1	8.5µM	i	i	i	i
COc1cccc(C(=O)COc2ccc(NC(=O)c3ccccc3)cc2)c1	3.38µM	i	i	nt	i
Cc1c(N=Nc2c(-c3ccc([N+](=O)[O-])cc3)[nH]n(C(N)=S)c2=O)cccc1[N+](=O)[O-]	?	i	i	i	i
SMILES	FLuc counter	NPC1 promoter act	Rab9 promoter act	SMN2 splice up	ELG1 genotoxic
CC12COC3(C(=O)Nc4ccc5ccccc5c4)CC1CCC32C (configuration not stated)	15µM	?	?	11µM	?
Cc1cccc2sc(NC(=O)c3ccc(OCC4CCCO4)cc3)nc12 (configuration not stated)	11µM	i	i	i	i
CC(Oc1ccccc1)C(=O)OCC(=O)Nc1sccc1C(N)=O (configuration not stated)	i	i	i	nt	i
COC(=O)C1=C(C)NC(C)=C(C(=O)OC)C1/C=C/c1ccccc1	i	i	i	i	16µM
Cc1ccccc1NC(=O)CN1C(=O)c2ccccc2C1=O	i	i	i	nt	i
Cc1ccc(NC(=O)c2ccc3snnc3c2)cc1Cl	i	nt	nt	?	nt
Cc1ccc(C)c(Cn2nnc(C(=O)Nc3ccc4c(c3)OCCO4)c2N)c1	?	?	?	nt	i
